Results filed as inconclusive are left out. Activity calls are given as the source filed them. Calls come from the whole dose curve; as a rule, active = well fitted inhibition curve with a large enough effect in the repeat runs; inconclusive = weak or mixed curves, or effect the other way; inactive = no such curve, though single readings can be large or run the other way.
Biological target: Nuclear receptor subfamily 1 group I member 3 (Homo sapiens) (UniProt Q14994)
Test: qHTS assay to identify small molecule antagonists of the constitutive androstane receptor (CAR) signaling pathway (AID 1224838);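 note: HepG2 cells stably expressing hCAR with CYP2B6 luciferase reporter stimulated by CITCO; nearly all actives have a fitted effect of over 40% in size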
Details: HepG2-CYP2B6-hCAR luciferase, CITCO-stimulated, 24 h; series mostly up to 92.4 µM
Excerpt: U.S. Tox21 Program National Center for Advancing Translational Sciences [NCATS] NIH Chemical Genomics Center [NCGC] U.S. Environmental Protection Agency [EPA] National Institutes of Environmental Health Sciences [NIEHS] National Toxicology Program [NTP] U.S. Food and Drug Administration [FDA] Tox21 Assay Overview: The constitutive androstane receptor (CAR) is a nuclear receptor which regulates multiple drug metabolizing enzymes (DMEs) and transporters. Activating CAR will generally increase the transcription and subsequent translation of CYP2B6 and CYP3A4. These two DMEs represent about 50% of the drug metabolizing potential in the body. When CAR is deactivated, the metabolizing potential in the body will decrease, subsequently increasing the toxicity in the body or lowering the therapeutic potential of a pro-drug. Recently, there have also been studies performed indicating CARs role in energy metabolism and cancer therapy. Therefore, inhibiting CARs activity could have a potential effect on diabetes and cancer. Identifying environmental toxins and compounds which modulate CAR, through the use of the Tox21 10K compound collection, will be an important step in determining the toxicity and potential therapeutic effects these factors will have on the human body.
Tox21 Assay Protocol Summary: A double-stable (hCAR and CYP2B6-2.2kb) transfected cell line, derived from human hepatoma (HepG2) cells, was utilized for the duration of the quantitative high-throughput screens. The HepG2-CYP2B6-hCAR cells suspended in DMEM culture medium supplemented with 10% FBS, 5 ug/mL blasticidin, 0.5 mg/mL geneticin, 100 U/mL penicillin and 100 ug/mL streptomycin were dispensed at 2500 cells/4 uL/well in 1536-well white solid bottom plates using a Multidrop Combi. After the assay plates were incubated at 37 C/5% CO2 for 4 hrs, 23 nL of compounds at 15 concentrations (from 5-48 columns) or positive control (from 1 to 4 columns) were transferred to the assay plates using a Pintool station. One uL of CITCO, was added using a Flying Reagent Dispenser to generate a final concentration of 50 nM CITCO inside each well. After a 24 hr incubation period at 37 C/5% CO2, four uL of ONE-Glo reagent was added into the assay plates using a Flying Reagent Dispenser. After a 30 min incubation period at room temperature, the luminescence intensity in the assay plates was measured using a ViewLux plate reader.

Nuclear receptor subfamily 1 group I member 3 (Homo sapiens), sequence (Q14994 whole entry, looked up): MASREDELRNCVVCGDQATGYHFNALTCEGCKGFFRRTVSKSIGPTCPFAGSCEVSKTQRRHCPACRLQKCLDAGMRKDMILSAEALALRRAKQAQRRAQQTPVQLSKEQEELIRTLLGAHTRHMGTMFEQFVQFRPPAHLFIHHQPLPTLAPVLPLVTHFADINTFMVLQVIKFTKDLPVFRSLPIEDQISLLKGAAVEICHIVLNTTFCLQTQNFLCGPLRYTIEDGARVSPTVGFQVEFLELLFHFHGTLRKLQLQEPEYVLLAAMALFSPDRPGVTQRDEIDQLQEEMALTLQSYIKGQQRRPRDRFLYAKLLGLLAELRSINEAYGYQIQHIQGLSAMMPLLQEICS

SMILES	outcome
CC(C)(C)c1cc(Cc2cc(C(C)(C)C)c(O)c(C(C)(C)C)c2)cc(C(C)(C)C)c1O	inactive
OCc1cccc(Oc2ccccc2)c1	inactive
CN(C)c1ccc(O)c2c1C[C@H]1C[C@H]3[C@H](N(C)C)C(=O)C(C(N)=O)=C(O)[C@@]3(O)C(=O)C1=C2O	inactive
CCOCCOCCOCCO	inactive
CCCOC(=O)c1ccccc1	inactive
CC1(C)S[C@@H]2[C@H](NC(=O)COc3ccccc3)C(=O)N2[C@H]1C(=O)O	inactive
NCCNCCN	inactive
CCCCCCCCCCCCCCCCO	inactive
CC(C)CCCCCCCOC(=O)CCCCC(=O)OCCCCCCCC(C)C	inactive
COC(=O)CCCC(=O)OC	inactive
O=c1[nH]cnc2[nH]ncc12	inactive
CC(=O)c1ccc(O)cc1	inactive
CCCCC(C=O)CC (stereo not given)	inactive
O=C(O)CCCCCCCCC(=O)O	inactive
CNC(=S)N(C)C	inactive
Cc1ccc(C(C)C)c(O)c1	inactive
Nc1nc(N)nc(-c2ccccc2)n1	inactive
O=C(OCC1CCC2OC2C1)C1CCC2OC2C1 (stereo not given)	inactive
CC1(C)OC[C@@H]2O[C@@]3(C(=O)O)OC(C)(C)O[C@H]3[C@@H]2O1	inactive
O=C(O)c1ccccc1C(=O)O	inactive

SMILES	outcome
O=C(O)c1cc2ccccc2cc1O	inactive
C=C(C)CNCC	inactive
CCCCCCCCCCN	inactive
CC(C)OP(=O)(CP(=O)(OC(C)C)OC(C)C)OC(C)C	inactive
COc1ccc(N)c(C)c1	inactive
O=S(=O)(O)c1ccc(N=Nc2c(O)ccc3cc(S(=O)(=O)O)ccc23)cc1	inactive
CCCCCCO	inactive
COc1ccc(C)cc1N	inactive
O=C1c2ccccc2CCc2ccccc21	inactive
CC1(C)NC(=O)NC1=O	inactive
C=CC(=O)OCCC(=O)O	inactive
CCCCCCCCCCCCCCCC(=O)OC(C)C	inactive
CC(C)(C#N)c1cc(Cn2cncn2)cc(C(C)(C)C#N)c1	inactive
CC(C)=CCl	inactive
COc1ccc([N+](=O)[O-])cc1N	inactive
COCCCN	inactive
C=Cc1ccc(C)cc1	inactive
O=C(O)Cn1c(=O)n(Cc2ccc(Br)cc2F)c(=O)c2ccc(Cl)cc21	inactive
Cc1ccc2ncccc2c1	inactive
CC(=O)OCCOC(C)=O	inactive
